# Biological target: PUM1 PUF domain R1-RAS (Homo sapiens, UniProt Q14671 828-1176, S863R;R864A;Q867S)
# Assay: yeast three-hybrid, YBZ-1, SC-Leu-His + 0.5 mM 3-AT, 4 days
# Settings: tags: N-Gal4 AD-HA kept; label: inside an RPR1-promoter hybrid RNA with tandem MS2 sites; ssRNA
# Outline: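 Pumilio-1 PUF domain libraries, randomized (NNK) at the three base-contacting residues of each repeat, were co-expressed with matching RNA elements from a centromeric plasmid in strain YBZ-1 (LexA–MS2 coat fusion, HIS3 reporter). Transformants were plated on SC-Leu (input) and SC-Leu-His + 0.5 mM 3-AT (selection) for four days, and repeat regions were PCR-amplified and Illumina-sequenced. The interaction score is the log2 change in variant frequency from input to selection, with pseudocount 1 where absent.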
# PUM1 PUF domain R1-RAS, sequence (Q14671 828-1176 S863R/R864A/Q867S): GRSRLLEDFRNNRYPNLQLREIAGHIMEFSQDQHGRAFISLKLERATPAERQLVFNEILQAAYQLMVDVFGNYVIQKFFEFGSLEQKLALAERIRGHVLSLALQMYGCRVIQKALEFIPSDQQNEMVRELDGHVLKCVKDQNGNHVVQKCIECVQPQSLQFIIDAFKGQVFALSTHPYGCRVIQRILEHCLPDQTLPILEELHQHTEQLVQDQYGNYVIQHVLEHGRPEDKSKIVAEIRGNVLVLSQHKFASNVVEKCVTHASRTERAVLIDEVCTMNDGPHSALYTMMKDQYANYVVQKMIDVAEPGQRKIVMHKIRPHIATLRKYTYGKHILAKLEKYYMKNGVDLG
row,Sequence,binding signal
1,GGCUAGAACUAGUGGAUCCCCCGGCGCCCGGCGGCUCGAGCCCGGGUAAGUGUAAAUUGUCUGCAUGCCGCCGGGCGCCAUGCCUGCAGGUCGACUCUAGAAAACAUG,2.89 log2 enrichment (interaction score)
2,GGCUAGAACUAGUGGAUCCCCCGGCGCCCGGCGGCUCGAGCCCGGGUAAGUGUAAAUGGUCUGCAUGCCGCCGGGCGCCAUGCCUGCAGGUCGACUCUAGAAAACAUG,1.5 log2 enrichment (interaction score)
3,GGCUAGAACUAGUGGAUCCCCCGGCGCCCGGCGGCUCGAGCCCGGGUAAGUGUAAAUCGUCUGCAUGCCGCCGGGCGCCAUGCCUGCAGGUCGACUCUAGAAAACAUG,3.1 log2 enrichment (interaction score)
